Results published in PubChem BioAssay AID686978 (National Center for Advancing Translational Sciences (NCATS), 2013).
Values joined by “and” are separate entries in the source; they are usually repeats but may differ in a detail not shown here. Equal values may be shown once. Hit rate of the full screen: of about 420,000 compounds, about 64,000 (15%) were called active. Inconclusive results (about 27%) are left out. The call rests on the fitted dose curve; in most records, active means well fitted inhibition curve with a large enough effect; inconclusive means small, poorly fitted or top-dose-only effect; inactive means flat fitted curve, though single readings scatter. Only a sample is shown. Entries that show only a call come without a potency.

Assay: qHTS for Inhibitors of human tyrosyl-DNA phosphodiesterase 1 (TDP1): qHTS in cells in absence of CPT; further: nearly all actives have a fitted effect of over 55% in size
Settings: DT40 Tdp1-/- hTDP1 cells, no CPT, ATP luminescence, 48 h; activity change, negative = growth inhibition: at 46.2 µM (top of the series)
Summary of the method: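 Camptothecin absent (DMSO only). Human TDP1-complemented DT40 knockout cells, 400 cells/well, 37 °C for minimum 48 hr; ATP measured via CellTiter-Glo, 30 min dark incubation, luminescence.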
Potency means the concentration at half of the fitted maximal effect.

Structure (SMILES) | Potency
O=C(CSc1nnc(CNC(=O)c2ccc(F)cc2)o1)Nc1ccc2c(c1)OCO2 | inactive
COc1ccc(C(=O)NCC2CCCCC2)cc1S(=O)(=O)N1CCCC1 | inactive
COc1ccccc1-c1c(C#N)c(N)nc2c1CCC2 | inactive
CCC(=O)Nc1ccc(-c2ccc(N3CCCCC3)nn2)cc1 | inactive
CCCC[C@@H]1CN=C(N)N1CCCC | 7.31 µM (active)
Cc1ccc(S(=O)(=O)N(CC(=O)N2CCc3ccccc3C2)c2cccc(Cl)c2)cc1 | 20.6 µM (active)
CC(C)Oc1ccc(CNC(=O)C2CCN(c3nc4ccccc4n(C)c3=O)CC2)cc1 | inactive
Cc1cc(C(=O)CCl)c(C)n1CC1COc2ccccc2O1 (centres undefined) | 2.59 µM (active)
COc1ccc(CNC(=O)CSc2nc3ccccc3nc2Cc2ccccc2)cc1 | inactive
COC(=O)c1ccc(C2NC(=O)NC(C)=C2C(=O)N(C)C)cc1 (centres undefined) | inactive
COc1ccc(C2CC(=O)c3c(O)cc(OC4OC(COC5OC(C)C(O)C(O)C5O)C(O)C(O)C4O)cc3O2)cc1O (centres undefined) | inactive
COC(=O)CSc1ncnc2c1cnn2-c1ccc(C)cc1C | inactive
CC(C)(C)NC(=O)NC(=O)COC(=O)Cc1ccc(Cl)cc1Cl | inactive
COc1ccccc1OCC(=O)Nc1c2c(nn1-c1ccc(F)cc1)CS(=O)(=O)C2 | inactive
c1ccc(CNCc2ccc(CNCc3ccccc3)cc2)cc1 | 10.3 µM (active)
COC(=O)c1cc(C(=O)NC(C)C2CC3CCC2C3)cc([N+](=O)[O-])c1 (centres undefined) | 20.6 µM (active)
S=C(NCC1COc2ccccc2O1)Nc1ccc(Br)cc1 (centres undefined) | 23.1 µM (active)
O=S(=O)(Nc1cc(S(=O)(=O)N2CCOCC2)ccc1N1CCCC1)c1cccs1 | inactive
Cc1ccccc1NCC(=O)N/N=C\c1ccc([N+](=O)[O-])s1 | 9.2 µM (active)
CCOc1ccc(CN2CCN(CCCc3ccccc3)C(CCO)C2)cc1 (centres undefined) | 20.6 µM (active)
O=C(CSc1nc2ccccc2[nH]1)c1cccs1 | inactive
Cc1nn(C)cc1CNC(=O)Nc1ccc(Cl)cc1 | inactive
Cc1ccccc1CSCC(=O)NC(=O)NC(C)(C)C | inactive
Cc1ccc(-n2nnnc2CNC(=O)c2ccccc2C)cc1C | inactive
CC(=O)c1ccc(-n2nnnc2SCC(=O)N2CCN(C(=O)c3ccco3)CC2)cc1 | inactive
Cc1nc2ccc(C(=O)N(C)CC3CCCN(CCc4ccc(Cl)cc4)C3)cc2[nH]1 (centres undefined) | inactive

Structure (SMILES) | Potency
COCCNC(=S)N(Cc1cccnc1)Cc1ccc(OC)c(OC)c1 | inactive
CCOc1ccccc1NC(=S)N1CCN(c2cccc(C)c2C)CC1 | 8.2 µM (active)
CCC(=O)NCc1cc(-c2nn(C)c(=O)c3ccccc23)ccc1OC | inactive
Cc1cc(C(=O)OCC(=O)Nc2ccc(F)c(F)c2)c(C)o1 | inactive
CCOCCCNC(=O)C(NC(=O)c1ccc(=O)[nH]c1)c1ccc(C)cc1 (centres undefined) | inactive
Cc1cc(C)c2c(Cn3ccnc3)cc(=O)oc2c1 | inactive
O=C(c1ccc2c(c1)OCO2)N1CCOCC1 | inactive
CCC1=[N+]([O-])C(C)(/C(C)=N\O)N(O)C1(C)C (centres undefined) | inactive
O=C(N[C@H]1C/C=C\C(c2ccc(F)cc2)N(Cc2ccccc2)C(=O)C1)OCC1c2ccccc2-c2ccccc21 (some centres undefined) | 20.6 µM (active)
C=CCNC(=O)c1ccc(C)c(Br)c1 | inactive
COC(=O)C1=C(C)Nc2ncnn2C1c1cccnc1 (centres undefined) | inactive
CCn1cc(C(=O)N2CC=C(c3ccccc3)CC2)c(=O)c2ccc(C)nc21 | inactive
N#C/C(=C/c1cccc([N+](=O)[O-])c1)c1nnc2n1CCCCC2 | 13 µM (active)
O=C(c1cn2ccccc2n1)N1CCc2c([nH]c3ccccc23)C1c1ccccn1 (centres undefined) | inactive
Cc1cccc(NC(=O)C2CCN(C(=O)NC3CCCCC3)CC2)c1 | inactive
Cn1nc(C(F)(F)F)c2cc(C(=O)N3CCOCC3)sc21 | inactive
CSc1nnc(-c2ccc(C(F)(F)F)cn2)o1 | inactive
C=CCOc1cccc(C2NC(=O)c3ccccc3O2)c1 (centres undefined) | inactive
C/C(=N\NS(=O)(=O)c1ccc(Br)cc1)c1cccs1 | inactive
Cc1cccc(OCCC(=O)OCc2csc(CC(=O)Nc3ccccc3C)n2)c1 | inactive
O=C1OC(Cc2ccccc2)C(c2ccccc2)C1=O (centres undefined) | inactive
COc1ccc(-c2c(C)nn3c(N4CCC(C(=O)N5CCCCC5)CC4)cc(C)nc23)cc1OC | inactive
CCOC(=O)c1c(SCC(=O)Nc2cccc(C)c2C)nc(=O)[nH]c1C | inactive
COC(=O)c1ccccc1NC(=O)C1CCN(C(=O)N2CCOc3ccccc32)CC1 | 23.1 µM (active)
CC(C)(CNCC(O)c1ccccc1)N1CCOCC1 (centres undefined) | inactive
CC(C)Nc1nc(N(c2ccccc2)c2ccccc2)nc(-n2ccnc2)n1 | inactive

Structure (SMILES) | Potency
CCS(=O)(=O)Nc1ccc(C2=NN(C(C)=O)C(c3cccs3)C2)cc1 (centres undefined) | 5.8 µM (active)
CCn1c2ccccc2c2nnc(N3CCN(c4cc(C)ccc4C)CC3)nc21 | inactive
COc1ccc(CCOC2OC(CO)C(OC(=O)/C=C/c3ccc(O)c(OC)c3)C(O[C@H]3O[C@@H](C)[C@H](O)[C@@H](O)[C@H]3O)C2O)cc1O (some centres undefined) | inactive
C=CCOC(=O)C1=C[C@H](c2ccc(Br)cc2)C[C@H](OCCCCO)O1 | inactive
CC[C@@H](C)[C@@H](C(=O)N1CCN(C(=O)OC(C)(C)C)CC1)n1cc(CCC(=O)O)nn1 | inactive
O=C(NCc1cccnc1)c1cccnc1Sc1ccc(Cl)cc1 | inactive
Oc1c(Cl)cc(Cl)c(Cl)c1Cc1c(O)c(Cl)cc(Cl)c1Cl | 4.22 µM (active) and 23.1 µM (active) and 2.59 µM (active)
COc1ccccc1-c1cc2nc(NCc3cccc(Cl)c3)ccn2n1 | 18.4 µM (active)
CCOc1ccc(C(O)Cn2c(=N)n(CCN3CCCCC3)c3ccccc32)cc1 (centres undefined) | 23.1 µM (active)
O=C(COc1ccc([N+](=O)[O-])cc1Cl)Nn1cnnc1 | inactive
O=C(CC1SC(N2CCCC2)=NC1=O)Nc1ccc(C(=O)NCCc2ccc(F)cc2)cc1 (centres undefined) | inactive
COc1ccc(N(CC(=O)NCCSCc2cccc(Cl)c2)S(C)(=O)=O)cc1 | inactive
O=C(CCS(=O)(=O)c1cccc2nsnc12)N1CCN(c2ccccc2F)CC1 | inactive
O=C(Nc1ccc(Cl)cc1)c1cc2nc(C3CC3)cc(C(F)(F)F)n2n1 | inactive
O=C(c1ccc2c(c1)N(Cc1ccccc1)C(=O)c1ccccc1S2(=O)=O)N1CCCC1 | 23.1 µM (active)
CCC(C(=O)NC1CCCC1)N(C(=O)c1snc(C(N)=O)c1N)c1ccc2c(c1)OCCO2 (centres undefined) | inactive
CC(=O)Nc1ccc(/C=N/NC(=O)c2cccs2)cc1 | inactive
CCCOc1ccc(Cn2c(O)cc(=O)[nH]c2=O)cc1 | inactive
CCN(Cc1ccccc1)S(=O)(=O)c1cc(C(=O)O)ccc1OC | inactive
C=CCSc1nc(Cc2ccc(Cl)cc2)nc2ccccc12 | inactive
CCOC(=O)C1C(c2ccc(Cl)cc2)NC(=S)NC1(O)C(F)(F)F (centres undefined) | inactive
CC(C)NC(=O)NC(=O)CSc1nnc(-c2ccccc2F)n1N | inactive
CCCNC(=O)NC(=O)COC(=O)CC(NC(N)=O)c1ccc(Cl)cc1 (centres undefined) | inactive
COc1cccc(C2/C(=C(/O)c3ccc(F)cc3)C(=O)C(=O)N2CCN(C)C)c1 (centres undefined) | inactive
CN(C)S(=O)(=O)N1CCC(Oc2cccc(C(=O)NCCCC3CCCC3)c2)CC1 | 7.31 µM (active)
CCC1(CC)NC(=O)N(CC(=O)OCC(=O)NC(=O)c2ccccc2)C1=O | inactive

Structure (SMILES) | Potency
CS(=O)(=O)c1ccc(C(=O)NNC(=O)c2cccs2)cc1 | inactive
O=S(=O)(NCc1ccccc1Cl)c1cnc[nH]1 | inactive
O=C(COC(=O)C1(c2ccc(F)cc2)CCCC1)N1CCNC1=O | inactive
CCn1c(CNC(=O)c2ccc(OC)c(OC)c2)nnc1SCC(=O)Nc1ccccc1 | inactive
Cc1cc(C)nc(NC(=O)c2cccc([N+](=O)[O-])c2)c1 | inactive
O=C(NCc1ccccc1)[C@@H]1CSC2c3ccccc3C(=O)N21 (some centres undefined) | inactive
CC(=O)C(CC(=O)N1CCCC1)C(=O)Nc1ccc(Cl)cc1 (centres undefined) | inactive
CCOC(=O)c1c(S(=O)(=O)Nc2ccc(CN3CCC(C)CC3)cc2)c(C)n(C)c1C | inactive
O=C(Nc1cccc(Cl)c1)Nc1nnc(-c2ccccc2)o1 | 16.4 µM (active)
COc1cccc(NC(=O)CN(C)C(=O)Cc2ccc(Cl)cc2Cl)c1 | inactive
Cc1ccc(S(=O)(=O)N(C)CC(=O)NC2CCCC2)cc1 | inactive
CC1(C)OC(=O)C(=CSc2ccc(C(C)(C)C)cc2)C(=O)O1 | inactive
COc1ccc(N2CCN(C(=O)CNS(=O)(=O)c3ccc(C)c(C)c3)CC2)cc1 | inactive
CC1(c2cccc([N+](=O)[O-])c2)CC(C)(C)N(C(=O)c2ccccc2)c2ccccc21 (centres undefined) | 18.4 µM (active)
COCCNC(=O)C1CCN(S(=O)(=O)c2ccc3c(c2)OCCO3)CC1 | inactive
O=C(Cc1ccccc1)NNS(=O)(=O)c1ccc([N+](=O)[O-])cc1 | inactive
CCOCCCNC(=O)C(NC(=O)CNC(=O)c1ccccc1)c1ccc(C)cc1 (centres undefined) | inactive
Cc1ccccc1CN1CCN(C(=O)c2cccc(F)c2)CC1 | inactive
O=S(=O)(NCCCN1CCOCC1)c1ccc(F)c(Cl)c1 | inactive
O=C(COC(=O)c1ccc[nH]c1=O)Nc1ccc2c(c1)OC(F)(F)O2 | inactive
CCOc1ccc(C2C3=C(CCCC3=O)N(CC(=O)O)C3=C2C(=O)CCC3)cc1 | inactive
O=C(CS(=O)(=O)c1ccc(C(F)(F)F)cn1)NNC(=O)c1ccccc1 | inactive
COc1ccc(CC(=O)Nc2cc(S(=O)(=O)N3CCCCC3)ccc2N2CCN(C)CC2)cc1 | inactive
Cc1cc(/C=C2/NC(=O)NC2=O)c(C)n1-c1cccnc1 | inactive
COc1ccccc1-c1nnc(SCC(=O)Nc2ccccc2)o1 | inactive
CC1CC(C)CN(CCCNC(=O)Cn2ncc3c([nH]c4ccccc43)c2=O)C1 (centres undefined) | inactive
